Values without a mark were called inactive. Records with an inconclusive call do not appear. Where a call stands in place of a potency, no number is given. Active and inactive are the calls of the source. Unless noted, calls follow the shape of the dose curve; as a rule, active = well fitted curve in the direction sought with a large enough effect in the repeat runs; inconclusive = weak or mixed curves; inactive = no such curve, though single readings can be large; an effect the other way counts as inactive or inconclusive.
How the values were obtained:
[1] = target: Thyrotropin receptor (Homo sapiens) (UniProt P16473); test: qHTS assay to identify small molecule antagonists of the thyroid stimulating hormone receptor (TSHR) signaling pathway (AID 1259385; calls by dose curve; also: nearly all actives have a fitted effect of over 20% in size)
Outline: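 Antagonist mode: compound-treated TSHR-expressing HEK293 cells were stimulated with 1.5 ng/mL TSH (final) in presence of Ro20-1724 for 30 min at RT. HTRF cAMP detection after 1 h; each compound tested at 15 concentrations, triplicate.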

[2] = qHTS assay to identify small molecule agonists of the estrogen receptor alpha (ER-alpha) signaling pathway in the presence of an antagonist - cell viability counter screen (AID 1259386);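 also: series mostly up to about 92 µM; cells exposed to compounds for 22 h at 37 °C before the viability read; nearly all actives have a fitted effect of over 30% in size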
Outline: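 The test measures whether compounds kill ER-alpha reporter cells (VM7Luc4E2) under antagonist co-treatment (ICI-182,780, 10.0nM). Fluorescence from CellTiter-Fluor is read after a 22hr exposure.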

[3] = qHTS assay to identify small molecule agonists of the progesterone receptor (PR) signaling pathway - cell viability counter screen (AID 1346799; calls by dose curve; also: nearly all actives have a fitted effect of over 45% in size)
Outline: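 Viability was scored by ATP luminescence (CellTiter-Glo, 30 min, room temperature) in the same wells used for the reporter readout, after 16 hr compound exposure of PR-UAS-bla HEK293T cells.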

[4] = qHTS assay to identify small molecule antagonists of the TGF-beta/Smad signaling pathway - cell viability counter screen (AID 1346824); also: nearly all actives have a fitted effect of over 50% in size
Outline: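 Cytotoxicity counter-screen run in the same wells as the beta-lactamase Smad reporter read: CellTiter-Glo luminescence after 30 min at room temperature. HEK 293T SBE-bla cells had 5 hr compound exposure at 37 C with TGF-beta1 (0.25 ng/mL stock).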

[5] = qHTS assay to identify small molecule agonists of the TGF-beta/Smad signaling pathway - cell viability counter screen (AID 1346829); also: top concentration of the series differs between compounds; nearly all actives have a fitted effect of over 45% in size
Outline: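 HEK 293T SBE-bla line, 5 hr compound exposure at 37 C, multiplexed CellTiter-Glo viability read by luminescence.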

[6] = qHTS assay to identify small molecule agonists of the TGF-beta/Smad signaling pathway (AID 1346859; active = well fitted activation curve with a large enough effect in the signal ratio in the repeat runs, not every such curve was filed as active; the % refers to the signal ratio; also: potency is read from the fitted curve at half-maximal effect; as to activation: series mostly up to about 77 µM)
Outline: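 Dual-wavelength fluorescence (460/530 nm emission) quantified beta-lactamase expression under the Smad binding element in HEK 293T cells following 5 hr compound treatment at 37 C.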

[7] = target: Thyrotropin-releasing hormone receptor (Homo sapiens) (UniProt P34981); test: qHTS assay to identify small molecule antagonists of the thyrotropin-releasing hormone receptor (TRHR) signaling pathway (AID 1346877; active = well fitted inhibition curve with a large enough effect in the repeat runs, not every such curve was filed as active; also: series mostly up to about 51 µM)
Outline: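 Overnight-plated (18 h, 37 °C) HEK293 cells expressing TRHR were dye-loaded 2 h, treated with compound, then stimulated with TRH at 1 nM final. Fluorescence intensity was captured every second for 3 min.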

[8] = Human pregnane X receptor (PXR) small molecule agonists, qHTS cell viability counter screen (AID 1346977); also: nearly all actives have a fitted effect of over 50% in size; also: potency is read from the fitted curve at half-maximal effect
Outline: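 HepG2 cells stably carrying the PXR-Luc reporter are cultured with 5% charcoal-stripped FBS and treated with compounds for 24hr. CellTiter-Fluor is added at 23hr and fluorescence is read after 1hr.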

[9] = Caspase-3/7 induction in HepG2 cells by small molecules, qHTS assay (AID 1346978); also: nearly all actives have a fitted effect of over 15% in size
Outline: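 Caspase-3/7 induction was measured by Caspase-Glo 3/7 luminescence (30 min, room temperature) after a 17 hr compound exposure of wild-type HepG2 cells seeded at 2,000 per well and pre-incubated 5 hr.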

[10] = Caspase-3/7 induction in CHO-K1 cells by small molecules, qHTS cell viability counter screen (AID 1346979); also: nearly all actives have a fitted effect of over 35% in size
Outline: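 Seeding: 1,500 CHO-K1 cells/well. Rest: 5hr, 37C. Treatment: compounds in DMSO, 16hr. Read: CellTiter-Fluor, 1hr, fluorescence.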

[11] = Caspase-3/7 induction in CHO-K1 cells by small molecules, qHTS assay (AID 1346980); also: nearly all actives have a fitted effect of over 15% in size
Outline: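 Luminescent Caspase-Glo 3/7 read (30min, room temperature) quantified apoptosis induction. Cells were wild-type CHO-K1, treated with compound for 17hr at 37 C and 5% CO2.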

[12] = Caspase-3/7 induction in HepG2 cells by small molecules, qHTS cell viability counter screen (AID 1346981); also: series mostly up to about 92 µM; nearly all actives have a fitted effect of over 30% in size
Outline: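 Treatment of HepG2 cells with DMSO-delivered compounds ran 16 hr at 37 C following a 5-hr pre-incubation of 2,000 cells/well. CellTiter-Fluor fluorescence, read after 1 hr, served as the viability measure in a qHTS format.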

[13] = target: Nuclear receptor subfamily 1 group I member 2 (Homo sapiens) (UniProt O75469); test: Human pregnane X receptor (PXR) small molecule agonists, qHTS assay (AID 1346982); also: nearly all actives have a fitted effect of over 35% in size; also: potency is read from the fitted curve at half-maximal effect
Outline: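 Stable HepG2 line reporting PXR-mediated CYP3A4 expression via luciferase. Treatment: 24 hr with compounds in DMSO at 37 C. Detection: ONE-Glo luminescence.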

[14] = target: Progesterone receptor (Homo sapiens) (UniProt P06401); test: qHTS assay to identify small molecule agonists of the progesterone receptor (PR) signaling pathway (AID 1346784; calls by dose curve; also: nearly all actives have a fitted effect of over 30% in size)
Outline: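 The screen uses PR-UAS-bla HEK 293T cells in charcoal-stripped serum (2%). Compounds are applied for 16 hr at 37C after a 6 hr pre-incubation, and reporter activity is detected with a FRET beta-lactamase substrate after 2 hr at room temperature.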

[15] = target: Progesterone receptor (Homo sapiens) (UniProt P06401); test: qHTS assay to identify small molecule antagonists of the progesterone receptor (PR) signaling pathway (AID 1346795; active = well fitted inhibition curve with a large enough effect in the signal ratio in the repeat runs, not every such curve was filed as active; the % refers to the signal ratio; also: potency is read from the fitted curve at half-maximal effect)
Outline: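 After 6 hr plating at 37C in 2% stripped-serum medium, PR-UAS-bla HEK293T cells got compounds, then 1 nM R5020. Sixteen hours later, LiveBLAzer substrate was applied for 2 hr at room temperature and fluorescence was recorded.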

[16] = target: Thyrotropin-releasing hormone receptor (Homo sapiens) (UniProt P34981); test: qHTS assay to identify small molecule agonists of the thyrotropin-releasing hormone receptor (TRHR) signaling pathway (AID 1346891; calls by dose curve;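 also: HEK293 cells expressing TRHR with calcium dye readout; series mostly up to about 58 µM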)
Outline: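 Kinetic fluorescence (3 min, 1 s intervals) reported intracellular calcium after compound transfer onto TRHR-Hek293 cells pre-loaded with dye for 2 h at 37 °C.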

[17] = qHTS assay to identify small molecule antagonists of the progesterone receptor (PR) signaling pathway - cell viability counter screen (AID 1346798); also: series mostly up to about 92 µM; nearly all actives have a fitted effect of over 50% in size
Outline: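 Viability was determined by ATP-based luminescence (CellTiter-Glo) in PR-UAS-bla HEK293T cells cultured in 2% charcoal-stripped serum and incubated 16 hr with compounds under R5020 stimulation.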

[18] = target: Nuclear receptor subfamily 1 group I member 2 (Homo sapiens) (UniProt O75469); test: Human pregnane X receptor (PXR) activation by small molecules, qHTS assay (AID 1346985); also: nearly all actives have a fitted effect of over 40% in size
Outline: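 DPX-2 cells (HepG2 co-transfected with a PXR response element and a CYP3A4-promoter luciferase construct) were seeded at 2,000 per well, rested 5 hr at 37C, then exposed to DMSO-dissolved compounds for 24 hr. Activation was read as luciferase luminescence.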

[19] = target: Nuclear receptor subfamily 1 group I member 2 (Rattus norvegicus) (UniProt Q9R1A7); test: Rat pregnane X receptor (rPXR) activation by small molecules, qHTS assay (AID 1346983); conditions: rPXR luciferase reporter cells, One-Glo luminescence, 24 h; max activation: hits give high values; also: nearly all actives have a fitted effect of over 20% in size
Outline: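 Luminescent readout (One-Glo luciferase, 30 min room temperature) followed 24 hr compound treatment at 37 C of rPXR cells plated 2,000 per well and preincubated 5hr; qHTS format with compounds delivered in DMSO.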

[20] = target: Nuclear receptor subfamily 1 group I member 2 (Homo sapiens) (UniProt O75469); test: CYP3A4 induction through human pregnane X receptor (PXR) by small molecules, qHTS assay (AID 1346984); also: nearly all actives have a fitted effect of over 40% in size
Outline: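 After 24 h at 37C with compound, DPX-2 cells (HepG2, co-transfected PXR response element and CYP3A4 promoter-luciferase) got 3uM final P450-Glo Luciferin-IPA for 3 h; One-Glo luminescence followed.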

Chain of Thyrotropin-releasing hormone receptor (Homo sapiens) (P34981 whole entry, looked up): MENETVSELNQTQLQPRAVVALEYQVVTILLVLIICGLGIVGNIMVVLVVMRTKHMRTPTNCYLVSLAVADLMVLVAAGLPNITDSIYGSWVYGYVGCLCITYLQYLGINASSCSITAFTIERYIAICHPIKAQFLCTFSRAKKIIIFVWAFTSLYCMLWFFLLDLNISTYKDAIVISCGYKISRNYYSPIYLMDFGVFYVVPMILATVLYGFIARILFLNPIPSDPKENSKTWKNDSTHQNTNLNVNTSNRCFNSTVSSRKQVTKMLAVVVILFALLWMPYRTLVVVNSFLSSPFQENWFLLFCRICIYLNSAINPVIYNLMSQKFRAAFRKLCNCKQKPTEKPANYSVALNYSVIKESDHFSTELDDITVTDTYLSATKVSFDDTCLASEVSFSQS
Chain of Progesterone receptor (Homo sapiens) (P06401 whole entry, looked up): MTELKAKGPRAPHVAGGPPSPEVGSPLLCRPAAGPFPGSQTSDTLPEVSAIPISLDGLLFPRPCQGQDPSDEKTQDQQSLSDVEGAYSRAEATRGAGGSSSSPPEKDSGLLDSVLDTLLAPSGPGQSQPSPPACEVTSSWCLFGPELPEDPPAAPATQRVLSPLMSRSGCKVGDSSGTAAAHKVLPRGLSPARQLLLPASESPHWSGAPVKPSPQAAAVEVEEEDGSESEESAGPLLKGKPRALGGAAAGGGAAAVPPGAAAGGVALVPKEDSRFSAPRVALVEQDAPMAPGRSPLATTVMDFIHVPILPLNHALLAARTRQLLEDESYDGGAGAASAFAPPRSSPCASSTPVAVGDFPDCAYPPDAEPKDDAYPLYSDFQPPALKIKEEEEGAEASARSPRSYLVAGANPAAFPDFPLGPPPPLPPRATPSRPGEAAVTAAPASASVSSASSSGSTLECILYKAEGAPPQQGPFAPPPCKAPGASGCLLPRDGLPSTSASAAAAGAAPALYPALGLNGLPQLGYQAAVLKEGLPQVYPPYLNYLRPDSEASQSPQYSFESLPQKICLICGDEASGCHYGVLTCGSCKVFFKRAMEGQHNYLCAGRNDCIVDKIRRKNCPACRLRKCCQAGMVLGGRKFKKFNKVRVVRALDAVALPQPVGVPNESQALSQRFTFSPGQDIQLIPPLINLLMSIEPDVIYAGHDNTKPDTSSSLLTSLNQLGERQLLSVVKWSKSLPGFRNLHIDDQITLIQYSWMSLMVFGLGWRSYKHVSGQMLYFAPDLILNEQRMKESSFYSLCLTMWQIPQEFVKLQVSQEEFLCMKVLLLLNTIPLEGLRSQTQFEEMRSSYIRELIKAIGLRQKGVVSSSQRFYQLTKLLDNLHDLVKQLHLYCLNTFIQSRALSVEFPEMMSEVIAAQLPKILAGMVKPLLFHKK
Chain of Nuclear receptor subfamily 1 group I member 2 (Homo sapiens) (O75469 whole entry, looked up): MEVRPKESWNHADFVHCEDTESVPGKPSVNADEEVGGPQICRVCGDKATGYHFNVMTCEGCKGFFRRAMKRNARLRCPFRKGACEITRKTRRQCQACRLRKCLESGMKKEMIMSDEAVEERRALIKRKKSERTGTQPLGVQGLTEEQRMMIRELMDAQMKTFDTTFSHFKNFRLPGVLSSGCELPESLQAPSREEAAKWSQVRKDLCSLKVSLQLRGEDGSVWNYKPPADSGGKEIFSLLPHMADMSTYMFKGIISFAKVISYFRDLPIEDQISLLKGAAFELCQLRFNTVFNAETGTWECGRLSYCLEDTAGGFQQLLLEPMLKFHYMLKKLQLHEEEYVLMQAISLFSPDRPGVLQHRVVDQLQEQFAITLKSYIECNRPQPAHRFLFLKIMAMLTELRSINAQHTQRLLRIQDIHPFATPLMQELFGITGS
Chain of Thyrotropin receptor (Homo sapiens) (P16473 whole entry, looked up): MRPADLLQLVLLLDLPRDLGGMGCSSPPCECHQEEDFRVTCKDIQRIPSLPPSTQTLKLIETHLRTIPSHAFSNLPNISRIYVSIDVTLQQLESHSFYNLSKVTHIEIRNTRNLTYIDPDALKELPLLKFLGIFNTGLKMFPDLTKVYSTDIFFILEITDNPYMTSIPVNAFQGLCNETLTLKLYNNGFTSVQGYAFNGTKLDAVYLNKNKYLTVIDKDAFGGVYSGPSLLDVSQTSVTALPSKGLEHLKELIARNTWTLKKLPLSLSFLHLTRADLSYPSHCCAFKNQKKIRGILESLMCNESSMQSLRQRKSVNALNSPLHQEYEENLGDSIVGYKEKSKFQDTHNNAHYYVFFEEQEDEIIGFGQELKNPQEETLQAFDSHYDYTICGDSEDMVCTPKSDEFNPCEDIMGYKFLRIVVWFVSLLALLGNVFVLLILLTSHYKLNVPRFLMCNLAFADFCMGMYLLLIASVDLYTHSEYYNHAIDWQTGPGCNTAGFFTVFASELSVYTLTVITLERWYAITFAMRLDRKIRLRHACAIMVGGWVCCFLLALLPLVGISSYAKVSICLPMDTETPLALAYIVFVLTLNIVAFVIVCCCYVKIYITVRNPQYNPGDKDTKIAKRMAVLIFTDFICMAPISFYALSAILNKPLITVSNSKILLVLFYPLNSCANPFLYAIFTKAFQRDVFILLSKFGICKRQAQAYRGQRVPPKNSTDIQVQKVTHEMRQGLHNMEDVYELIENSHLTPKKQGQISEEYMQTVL
Chain of Nuclear receptor subfamily 1 group I member 2 (Rattus norvegicus) (Q9R1A7 whole entry, looked up): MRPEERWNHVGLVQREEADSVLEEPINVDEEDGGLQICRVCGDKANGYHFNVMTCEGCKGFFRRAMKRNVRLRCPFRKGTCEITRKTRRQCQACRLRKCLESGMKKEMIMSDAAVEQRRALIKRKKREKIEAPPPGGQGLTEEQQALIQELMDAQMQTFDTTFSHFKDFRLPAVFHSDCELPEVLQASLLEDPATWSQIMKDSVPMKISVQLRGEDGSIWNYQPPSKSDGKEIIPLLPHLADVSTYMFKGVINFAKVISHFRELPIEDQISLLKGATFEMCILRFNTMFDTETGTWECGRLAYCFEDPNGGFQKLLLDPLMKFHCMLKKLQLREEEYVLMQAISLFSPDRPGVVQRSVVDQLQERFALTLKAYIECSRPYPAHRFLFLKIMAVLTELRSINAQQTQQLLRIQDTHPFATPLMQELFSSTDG

Compound	Potency [1]	Potency [2]	Potency [3]	outcome [4]	Potency [5]	Potency [6]	outcome [7]	Potency [8]	Potency [9]	Potency [10]	outcome [11]	Potency [12]	Potency [13]	Potency [14]	Potency [15]	outcome [16]	Potency [17]	Potency [18]	max activation [19]	Potency [20]
O=C1NC(=O)c2cccc3cccc1c23	inactive	inactive	inactive	inactive	inactive	inactive	inactive	inactive	inactive	inactive	inactive	inactive	12.2 µM (active)	–	–	–	–	–	–	–
COC(C)(C)OC	inactive	–	inactive	inactive	inactive	inactive	inactive	inactive	inactive	–	inactive	inactive	inactive	inactive	inactive	inactive	–	–	–	–
C=CCOC(=O)COCCC(C)C	inactive	–	inactive	inactive	inactive	inactive	inactive	inactive	inactive	inactive	inactive	inactive	inactive	inactive	inactive	–	inactive	–	–	–
CC[C@H]1OC(=O)[C@H](C)[C@@H](O[C@H]2C[C@@](C)(OC)[C@@H](O)[C@H](C)O2)[C@H](C)[C@@H](O[C@@H]2O[C@H](C)C[C@H](N(C)C)[C@H]2O)[C@](C)(O)C[C@@H](C)CN(C)[C@H](C)[C@@H](O)[C@]1(C)O	inactive	–	–	–	–	inactive	inactive	18.1 µM (active)	inactive	inactive	inactive	inactive	inactive	inactive	inactive	inactive	inactive	inactive	–	–
CCCCCc1ccco1	inactive	–	inactive	inactive	–	inactive	inactive	inactive	inactive	–	inactive	inactive	–	inactive	inactive	–	–	–	–	–
CCCCCCCC/C=C\CCCCCCCC(=O)OCCO	inactive	–	inactive	inactive	inactive	inactive	inactive	inactive	inactive	inactive	inactive	inactive	–	–	inactive	inactive	inactive	–	–	–
CC(C)(C)C(O)/C=C/c1ccc2c(c1)OCO2 (configuration not stated)	inactive	–	inactive	inactive	inactive	inactive	inactive	inactive	inactive	inactive	inactive	inactive	29.8 µM (active)	inactive	23.7 µM (active)	–	inactive	–	–	–
CCOC(=O)c1c(N)sc2c1CCN(Cc1ccccc1)C2	inactive	–	inactive	–	inactive	7.56 µM (active)	inactive	inactive	inactive	–	inactive	–	inactive	inactive	inactive	–	inactive	inactive	-1.17%	inactive
c1ccc(CNc2ncnc3c2ncn3C2CCCCO2)cc1 (configuration not stated)	–	inactive	–	–	inactive	inactive	–	inactive	inactive	–	inactive	inactive	21.7 µM (active)	inactive	inactive	–	inactive	–	–	–

Reference: PubChem BioAssay (Tox21)
